TMEM16A act – activators or potentiators of mouse TMEM16A chloride channel | B-score at 10 µM | actives 0.3% (n = 340,000) | Q8BHY3 | HEK293 TMEM16A/YFP-H148Q/I152L, iodide quench fluorescence; stronger effect = lower value | AID 623877;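 active = fluorescence-ratio B-score plate-corrected deviation score at least 3 library SD below zero, with starting fluorescence score within 5 deviations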;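 note: channel opened by trigger with iodide after compound preincubation; score built on the fluorescence ratio of max minus min over baseline; more negative score means more quench and so TMEM16A activation or potentiation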
Target sequence (Q8BHY3 whole entry, looked up): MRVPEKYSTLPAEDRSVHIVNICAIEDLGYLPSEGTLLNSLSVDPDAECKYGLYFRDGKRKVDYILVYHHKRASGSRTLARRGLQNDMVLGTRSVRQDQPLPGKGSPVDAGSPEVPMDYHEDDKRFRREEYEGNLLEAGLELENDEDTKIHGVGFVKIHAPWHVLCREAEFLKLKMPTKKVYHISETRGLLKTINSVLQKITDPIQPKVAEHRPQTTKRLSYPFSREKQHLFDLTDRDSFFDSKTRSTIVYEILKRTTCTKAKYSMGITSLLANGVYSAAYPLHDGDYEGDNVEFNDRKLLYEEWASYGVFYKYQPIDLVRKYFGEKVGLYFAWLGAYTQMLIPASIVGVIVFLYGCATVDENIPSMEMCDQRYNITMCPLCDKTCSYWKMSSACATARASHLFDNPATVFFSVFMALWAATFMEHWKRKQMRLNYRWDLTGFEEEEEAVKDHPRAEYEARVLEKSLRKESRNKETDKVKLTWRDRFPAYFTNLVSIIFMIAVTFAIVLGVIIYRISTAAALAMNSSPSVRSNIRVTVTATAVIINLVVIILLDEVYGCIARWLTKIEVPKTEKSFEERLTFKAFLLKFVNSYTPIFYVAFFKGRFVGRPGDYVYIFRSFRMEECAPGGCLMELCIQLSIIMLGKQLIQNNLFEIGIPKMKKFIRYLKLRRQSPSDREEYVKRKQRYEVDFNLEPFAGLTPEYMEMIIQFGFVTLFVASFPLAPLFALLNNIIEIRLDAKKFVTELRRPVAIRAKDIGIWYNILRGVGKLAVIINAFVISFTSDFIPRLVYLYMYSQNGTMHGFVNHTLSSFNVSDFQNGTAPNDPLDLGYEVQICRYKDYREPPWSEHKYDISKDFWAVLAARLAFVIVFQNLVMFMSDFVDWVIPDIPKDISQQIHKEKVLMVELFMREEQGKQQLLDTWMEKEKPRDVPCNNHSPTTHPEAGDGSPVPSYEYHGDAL
CHT inh – human CHT choline transport inhibition. Q9GZV3. CHT-expressing cells, membrane potential dye, choline response; stronger effect = lower value. B-score at 10 µM. actives 0.86% (n = 310,000). AID 488975;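 active = B-score over 3 SD under the library average, and starting fluorescence ratio not unusually high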;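 note: choline stimulus applied at its EC90 after an EC20 pre-addition; B-score computed on integrated fluorescence ratio after choline addition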
TMEM16A inh – inhibitors of mouse TMEM16A calcium-activated chloride channel; Q8BHY3; HEK293 TMEM16A/YFP iodide influx fluorescence, ionomycin; actives 1.2% (n = 310,000); normalized B-score (activity score, 25-100; higher = stronger inhibition) at 10 µM;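 active = ratio plate-corrected score three or more library SD toward inhibition, starting fluorescence score within five deviations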;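 note: score derived from kinetic fluorescence span divided by baseline fluorescence per well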
CHT PAM – human CHT allosteric activation. CHT-expressing cells, membrane potential dye, choline EC20; stronger effect = higher value; LV-AA mutant CHT in HEK293 cells. actives 0.49% (n = 310,000). AID 488977. B-score at 10 µM. Q9GZV3;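 active = initial fluorescence not abnormally high and integrated response B-score, plate-corrected, over 3 SD above library mean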
CHT activ conf – confirmation of human choline transporter (CHT) activators. shares compounds with CHT PAM. CHT-expressing cells, membrane potential dye fluorescence (FDSS); % of choline EC20–EC90 response window; HEK293 expressing CHT LV-AA mutant; choline added at its EC20. activation, % at 10 µM. actives 91% (n = 2,500). AID 504833;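 active = primary screen active, with duplicate mean activation above negative control mean plus 3 SD, cut at about 11% in these data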
HEK293 MP dye – activity in parental HEK293 cells lacking CHT; shares compounds with CHT PAM; membrane potential dye fluorescence (FDSS); measured after EC20 choline addition; ratio readout change at 10 µM, hits read low; actives 62% (n = 2,500); AID 623908;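 active = duplicate-averaged ratio beyond 3 SD from buffer wells, up or down, though filed actives are nearly all decreases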
Hits are given with their value; . = inactive; / = not tested or not shown. An excerpt weighted towards active compounds, which were near 2.3% of everything screened.

SMILES | TMEM16A act | CHT inh | TMEM16A inh | CHT PAM | CHT activ conf | HEK293 MP dye
Nc1ccc2c(c1)C(=O)c1ccccc1-2 | . | . | . | . | / | /
CCc1ccc(NC(=O)c2ccc(F)c(S(=O)(=O)N(CC)c3ccccc3)c2)cc1 | . | . | . | . | / | /
CC[n+]1c(C)sc2cc(OC)ccc21 | . | . | . | . | 29 | -62
COc1ccc(-c2nn(-c3ccccc3)cc2CNC[C@H]2O[C@@H](n3cnc(C(N)=O)n3)[C@H](O)[C@@H]2O)cc1 | . | / | / | / | / | /
Cc1ccc(C)c(CN2C(=O)CSc3ccc(C(=O)NCC(C)CN4CCC(C)CC4)cc32)c1 (stereo unspecified) | . | . | . | 6.8 | 40 | -34
Cc1ccccc1C(=O)NCC(c1ccco1)N1CCc2ccccc2C1 (stereo unspecified) | . | . | . | . | . | .
C#CCOCCOCCOCCNc1nc(N2CCN(C(=O)CCCCCCCCCCNC(=O)Cn3cc(CCCCCN)nn3)CC2)nc(N2CCN(C(=O)CCCCCCCCCCNC(=O)[C@@H]([C@H](C)O)n3cc(C)nn3)CC2)n1 | . | . | . | . | / | /
CCOC(=O)N1CCN(c2cc(NCCO)c([N+](=O)[O-])c3nonc23)CC1 | . | . | . | . | 38.7 | -32.2
CS(=O)(=O)NCCSCc1ccco1 | . | . | . | . | / | /
O=[N+]([O-])c1ccc(C[n+]2cccc3c4ccccc4ccc32)cc1 | . | . | . | 10 | 75 | -75
CN(Cc1cccs1)C(=O)Cn1cnc2ccccc2c1=O | . | . | . | . | / | /
CCCCN1CCc2[nH]c(=S)[nH]c(=O)c2C1 | . | . | . | . | / | /
Cc1cc(/C=C2/C(=N)N3C(=NC2=O)SN=C3S(C)(=O)=O)c(C)n1-c1ccccc1F | . | . | . | 7.61 | . | .
N#CC(C#N)=C1c2cc(S(=O)(=O)NCCO)ccc2-c2ccc(S(=O)(=O)NCCO)cc21 | . | . | . | 9.53 | 54.1 | -51.8
CC/C(=C/c1sc2ccc(C)cc2[n+]1CCCS(=O)(=O)[O-])SC | / | . | . | 6.78 | 48.0 | .
Cc1cc[n+]2cc(-c3cccc([N+](=O)[O-])c3)c(-c3cccc([N+](=O)[O-])c3)cc2c1 | . | . | . | 7 | 65.0 | -84.5
CC(C)NCC(O)c1cc(O)cc(O)c1 (stereo unspecified) | . | . | . | . | / | /
CC1=C(C(=O)OCc2ccccc2)C(c2ccc(Br)cc2)NC(=O)N1CCCCCC(=O)O (stereo unspecified) | . | . | . | . | / | /
Cc1ccccc1NS(=O)(=O)c1ccc(C(=O)N2CCCC(C(F)(F)F)C2)cc1 (stereo unspecified) | . | . | . | . | / | /
CCOC(=O)c1sc(NC(=O)Cc2ccccc2OC)nc1C | . | . | . | . | 15 | .
Cc1nn2c(SCC(=O)c3cccs3)cc(C(C)(C)C)nc2c1-c1ccccc1 | . | . | . | . | / | /
COC(=O)c1ccccc1NC(=O)CSc1nc(NC(=O)c2ccccc2)c2c(C)c(C)oc2n1 | . | . | . | 8.42 | . | .
COc1ccc(-c2cn(-c3ccc(OC)cc3)c3[n+]2-c2ccccc2CC3)cc1 | . | . | . | 9.5 | 53 | .
Cn1c(=O)[nH]c(=O)c2c1nc(N1CCCCC1)n2CCSc1ncccn1 | . | . | . | 8.02 | 18.4 | -24
CC(=NCCCn1ccnc1)C1=C(O)c2ccccc2C1=O | . | . | . | . | 29 | -38
SMILES | TMEM16A act | CHT inh | TMEM16A inh | CHT PAM | CHT activ conf | HEK293 MP dye
O=C(CCCCn1c(=O)c2ccccc2n(Cc2ccccc2)c1=O)NC1CCN(Cc2ccccc2)CC1 | . | . | . | . | 34.9 | -28.7
O=S(=O)(NCC1CCCO1)c1cnc(Cl)c(Br)c1 (stereo unspecified) | . | . | . | . | / | /
COc1ccc(N2CCN(C(=O)CCCOc3cc(=O)n(C)c4ccccc34)CC2)cc1 | . | . | . | . | / | /
FC(F)Sc1ccc(-n2cc(-c3ccccc3)[n+]3c2CCC3)cc1 | . | . | . | . | 21 | -40
COC(=O)c1ccc2c(c1)NC(=O)C(N1CCOCC1)S2 (stereo unspecified) | . | . | . | . | / | /
CCCN(CCC)S(=O)(=O)c1ccc(C(=O)N2CCN(C)CC2)cc1 | . | . | . | . | / | /
COc1ccc([C@H]2/C=C\CN(C(=O)CC(C)(C)C)[C@@H](C)C(=O)N2Cc2ccc(F)cc2)cc1 | . | . | . | 9 | 25 | .
COc1ccc(Cl)cc1C(=O)Nc1ccncc1 | . | . | . | . | 60 | -42
CCC(C)c1ccccc1N1CC(C(=O)Nc2ccccc2N2CCCC2)CC1=O (stereo unspecified) | . | . | . | . | 29.2 | .
COC(=O)C/C=C/[C@@H](C)[C@@H](/C=N/OC[C@H]1O[C@H](c2ccccc2)C=C[C@@H]1Oc1ccc(OC)cc1)OC | / | . | . | . | / | /
O=S(=O)(NCc1c(Cl)cccc1Oc1ccccc1)c1ccc(F)cc1 | . | . | . | . | . | .
CCCCCCCCCCCCCCCC[N+](C)(C)CCN(Cc1ccc(OC)cc1)c1ncccn1 | . | . | . | . | 18 | -60
CCOC(=O)C1(CC2CC2)CCN(Cc2cn[nH]c2-c2cccc(F)c2)CC1 | . | . | . | . | 22.4 | .
Cc1[nH]c2ccc3ncccc3c2c1C | . | . | . | 6.8 | 30.2 | -65.5
CCCN(CCC)C(=O)Cc1coc2ccc3ccccc3c12 | / | . | . | . | / | /
Cc1ccc(S(=O)(=O)Nc2cccc3ncccc23)s1 | . | . | . | . | / | /
COc1c(O)c(=O)n2c3ccccc3c3ccnc1c32 | . | . | . | . | 41 | .
O=[N+]([O-])c1cccnc1SCc1c(F)cccc1Cl | . | . | . | . | / | /
NNC(=O)c1ccc(CSc2nc3ccccc3[nH]2)cc1 | . | . | . | . | / | /
COc1cccc(C(=O)C2CCCN(Cc3cccn3-c3ccccn3)C2)c1 (stereo unspecified) | . | . | . | 9.7 | 46 | -26
CCC(C)Nc1nc(CN2CCOCC2)nc2sc3c(c12)CCC3 (stereo unspecified) | . | . | . | 8.39 | 14.0 | .
Cn1c(Nc2ccc(Cl)cc2)cc(=O)n(C)c1=O | . | . | . | . | / | /
Cc1nc2ccccn2c1C(=O)N/N=C/c1ccc([N+](=O)[O-])o1 | . | . | . | . | 31.2 | -39.2
COc1ccccc1C(=O)Nc1ccnn1C1CCN(C/C=C/c2ccc(F)cc2)CC1 | . | . | . | . | . | .
COc1ccc(CNC(=O)CCCCCNC(=O)N2CCn3c2nc2ccccc23)cc1 | . | . | . | . | / | /
CCCCCCn1cc(C(=O)O)c(=O)c2cc(F)c(N3CCN(C)CC3)cc21 | . | . | . | 6.9 | 59 | -76
Cc1ccc(C(C(=O)NC2CCCCC2)N(Cc2ccco2)C(=O)Cc2c[nH]c3ccccc23)o1 (stereo unspecified) | . | . | . | 6.4 | 26 | .
COc1ccc(S(=O)(=O)N2CCCCCC2)cc1C(=O)N(C)CCOc1ccccc1 | . | . | . | 6.5 | 27 | .
Nc1ncc(-n2cncn2)c(-c2ccc(Cl)cc2)n1 | . | . | . | . | / | /

From PubChem BioAssay
